# This is a sample that favours compounds with a hit; in the whole collection about 5.4% have one here.
# MPTP block = inhibitors of mitochondrial permeability transition pore. isolated mouse mitochondria, Ca2+ swelling absorbance, 30 min. inhibition, % at 10 µM. actives 1.4% (n = 360,000). AID 602449;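 active = inhibition of 50% or more, scaled per plate between neutral and stimulator controls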;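 note: 0% = DMSO wells given calcium and 100% = 1 mM EGTA wells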
# CSC inhib = blocks cancer stem cells; AID 2717; cancer stem cell-like cells viability, luminescence; actives 1.1% (n = 300,000); inhibition, % at 7.5 µM; in the data active = inhibition above about 75%; inconclusive = no clear call, values can overlap the other calls; tested in HMLE shEcad cells
# Beta apoptosis = blocks beta cell apoptosis; actives 0.8% (n = 300,000); protection from apoptosis, % (test concentration not listed); AID 435005; INS-1E cytokine-induced death, ATP luminescence, 48 h; percent of positive-control rescue, neutral wells zero;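 active = Every replicate reaches about 75%, or at least half do and their mean reaches it too, limit read from the data; inconclusive = At least half of replicates reach the limit but their mean does not; inactive = Under half of replicates reach the limit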;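 note: 0% = cytokine-treated negative control wells and 100% = positive control rescue; higher means more ATP so stronger rescue from cytokine killing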
# Mdm2-MdmX inh = disrupts the human Mdm2-MdmX interaction; SaOS-2 split-luciferase Mdm2/MdmX complementation, luminescence; inhibition, % at 8 µM; actives 3% (n = 330,000); AID 485346;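 active = inhibition of at least 50% at 8 µM in the primary screen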
# Target sequence (O15151 whole entry, looked up): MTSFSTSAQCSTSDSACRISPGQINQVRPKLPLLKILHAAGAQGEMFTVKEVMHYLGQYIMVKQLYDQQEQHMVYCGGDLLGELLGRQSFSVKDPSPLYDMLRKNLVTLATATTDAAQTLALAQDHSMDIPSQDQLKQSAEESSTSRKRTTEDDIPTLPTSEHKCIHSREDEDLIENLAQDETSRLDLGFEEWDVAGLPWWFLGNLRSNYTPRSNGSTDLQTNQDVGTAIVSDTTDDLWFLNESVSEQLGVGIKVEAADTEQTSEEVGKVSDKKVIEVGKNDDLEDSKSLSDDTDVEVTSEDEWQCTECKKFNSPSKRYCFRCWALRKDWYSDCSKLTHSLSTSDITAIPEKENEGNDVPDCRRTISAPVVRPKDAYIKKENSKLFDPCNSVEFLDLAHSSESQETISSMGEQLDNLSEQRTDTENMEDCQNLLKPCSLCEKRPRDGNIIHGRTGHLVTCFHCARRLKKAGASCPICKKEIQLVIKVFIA
# Target sequence (Q00987 whole entry, looked up): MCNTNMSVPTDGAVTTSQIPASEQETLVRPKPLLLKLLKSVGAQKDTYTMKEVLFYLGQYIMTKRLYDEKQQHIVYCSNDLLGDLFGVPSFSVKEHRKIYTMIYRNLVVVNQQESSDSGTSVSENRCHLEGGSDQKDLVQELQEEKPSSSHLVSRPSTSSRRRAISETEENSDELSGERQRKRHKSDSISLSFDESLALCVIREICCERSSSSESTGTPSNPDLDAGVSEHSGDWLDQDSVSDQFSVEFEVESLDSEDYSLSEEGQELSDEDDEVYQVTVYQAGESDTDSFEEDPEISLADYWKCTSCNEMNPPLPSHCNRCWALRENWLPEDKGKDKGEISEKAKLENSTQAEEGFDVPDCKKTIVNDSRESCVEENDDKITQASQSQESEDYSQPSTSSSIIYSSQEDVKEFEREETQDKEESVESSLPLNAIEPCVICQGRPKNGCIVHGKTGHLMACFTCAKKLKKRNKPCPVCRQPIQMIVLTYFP
# SKKanGAS inh = SKKanGAS growth inhibition | S. pyogenes SKKanGAS, kanamycin growth, BacTiter-Glo, 6 h | inhibition, % at 7.5 µM | actives 1.3% (n = 300,000);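 active = mean replicate score, as percent of positive control median, at least 50; inconclusive = mean below 50 but one replicate at or above 50; inactive = mean and every replicate below 50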;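 note: strain carries kanamycin resistance gene driven by streptokinase promoter and grows in 40 µg/ml kanamycin; loss of luminescence reflects streptokinase promoter inhibition or plain growth inhibition; 0% = median of DMSO wells and 100% = positive control at its reference dose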
# Calb FLC = affects C. albicans growth with fluconazole; C. albicans CaCi-2 (fluconazole-resistant clinical isolate) + fluconazole, Alamar Blue growth, 48 h; growth inhibition, % (test concentration not listed); actives 0.57% (n = 300,000); AID 1979;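 active = growth inhibition above about 58% in most replicates, limit read from the data, passing the limit was not always enough; inconclusive = exactly half the replicates above a set limit; inactive = most replicates below a set limit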;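 note: all wells also contain fluconazole at 8 µg/ml as a sub-toxic cotreatment; 0% = median of DMSO wells and 100% = median of geldanamycin control wells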
# Mdm2-MdmX conf = human Mdm2/MdmX binding inhibition, confirmed; inhibition, % at 8 µM; actives 55% (n = 10,000); luminescent assay; shares compounds with Mdm2-MdmX inh; in the data active = inhibition above about 40%
# FLuc counter = full-length luciferase inhibition in Mdm2/MdmX counter-screen; shares compounds with Mdm2-MdmX inh; SaOS-2 full-length luciferase counterscreen, luminescence; inhibition, % at 8 µM; actives 77% (n = 6,200); AID 504607;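 active = mean inhibition at 8 µM reaching about 37%, which flags the compound as non-specific, limit read from the data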;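 note: p53-null SaOS-2 cells with luciferase driven by a doxycycline-inducible promoter; compound on cells about two nights before reading with doxycycline added after day one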
# * hit, by the source's call; u = inconclusive; x = no result shown.
SMILES,MPTP block,CSC inhib,Beta apoptosis,Mdm2-MdmX inh,SKKanGAS inh,Calb FLC,Mdm2-MdmX conf,FLuc counter
N#Cc1c(N2CCCC(O)C2)nc(N)c2c(N)nc3c(c12)CC(=O)N3C12CC3CC(CC(C3)C1)C2 (stereo unspecified),-3,72,13,90*,41,-2,69*,44*
C/C=C/C(=O)N1c2ccc(C)cc2C(C)=CC1(C)C,1,0,-2,19,12,-1,x,x
N#CC1=C2SCC(O)(c3ccccc3)N2C(=O)CC1c1ccccc1 (stereo unspecified),0,54,15,76*,18,10,74*,58*
CC(CCc1ccccc1)NC(=S)NC(=O)c1ccco1 (stereo unspecified),0,8,-2,-9,4,-12,x,x
COc1ccc(OCC(=O)Nc2ccc3c(c2)nc(CCN2CCN(C)CC2)n3C)cc1,0,3,x,12,0,-1,x,x
Cc1ccc(C(=O)N2CCN(c3ncnc4c3cnn4-c3ccccc3)CC2)cc1,6,-11,6,82*,0,17,58*,68*
COc1ccc(/C=N\NC(=O)c2c(C)nc3ccc(Br)cn23)cc1,0,57,11,59*,-16,1,52*,49*
CCCCN1C=CC(=C2C(=O)c3ccccc3C2=O)C=C1,0,68,38,84*,26,11,79*,53*
NC(=O)c1nc(-c2ccco2)nc2c1[nH]c(=O)n2-c1ccc(Cl)c(Cl)c1,2,1,30,75*,-3,-1,14,x
Cc1ccc(Cc2c(-c3ccc(Cl)cc3)nc3cc(C)ccn23)cc1,-2,x,x,x,x,x,x,x
CCOC(=O)c1sc(N)c(C(=O)OC)c1C,-2,-3,-4,-1,-3,25,x,x
O=C(Nc1ccc(C(=O)N2CCOCC2)cc1)c1cccc([N+](=O)[O-])c1,0,0,-9,-5,-1,-9,x,x
CCc1nc(Nc2ccncc2)c2oc3ccccc3c2n1,0,8,6,63*,0,85*,79*,32
O=C1CCCC(NCCCCCCNC2=C([N+](=O)[O-])C(=O)CCC2)=C1[N+](=O)[O-],0,x,x,x,x,x,x,x
CC(C)c1nc(SCC(=O)Nc2nc3c(s2)CCCC3)c2ccccc2n1,1,-11,-6,85*,9,-11,64*,45*
CCN(CC(=O)NCc1ccc(F)cc1)C(=O)/C=C/c1ccc(OC)c(S(=O)(=O)NC(C)C)c1,1,57,9,56*,-1,-6,55*,61*
CCOc1ccc(-c2cc(C(=O)NCCCn3ccnc3)c3cc(Br)ccc3n2)cc1,-1,11,108*,100*,7,8,23,x
COc1ccc(-c2c(C)n([O-])c3c([n+]2=O)CCC3)cc1OC,-1,-10,-2,-5,-2,5,x,x
CN(C)Cc1ccc(-c2nc3cccc4c3n2CCNC4=O)cc1,0,0,1,58*,2,-2,34,71*
O=C(/C=C/c1ccc(Cl)cc1)NC(=S)Nc1ccc(N2CCOCC2)c(Cl)c1,10,45,-2,86*,28,3,44*,91*
CCOc1cccc2sc(NC(=O)CCS(=O)(=O)c3ccccc3)nc12,0,-5,-15,70*,35,62,66*,35
CCc1nnc(NC(=O)c2ccc(S(=O)(=O)N(CCOC)CCOC)cc2)o1,-1,-4,-5,5,1,3,x,x
Cc1cc(C)n(C(=O)CNc2ccc(C)c(C)c2)n1,-1,-2,-3,10,0,-9,x,x
COc1ccc(-c2cc(C)no2)cc1S(=O)(=O)NCC1CCN(Cc2cc(C)ccc2C)CC1,3,14,-6,61*,5,1,22,x
O=C(O)c1cccc(Nc2c([N+](=O)[O-])c(=O)oc3ccccc23)c1,1,-3,0,-6,-5,-8,x,x
SMILES,MPTP block,CSC inhib,Beta apoptosis,Mdm2-MdmX inh,SKKanGAS inh,Calb FLC,Mdm2-MdmX conf,FLuc counter
Cc1cccc(NC(=O)c2c(F)c(F)c(F)c(F)c2F)c1,0,-6,3,17,10,-29,x,x
CC(C)n1cc(/C=C2/NC(=O)N(c3cccc(Cl)c3)C2=O)c2ccccc21,3,54,x,62*,0,7,65*,43*
CCc1ccc2c(c1)NC(=O)C2(C)Cc1ccccc1 (stereo unspecified),0,x,x,x,x,x,x,x
COc1ccc(NC(=O)Cc2nnc(SCC(=O)Nc3nccs3)n2C)cc1,-1,-10,-7,7,1,-8,x,x
Cc1nc(Nc2ccc(F)cc2)nc(Nc2ccc(F)cc2)c1[N+](=O)[O-],11,3,8,25,-1,3,x,x
CC1(C(=O)Nc2cccc(C(F)(F)F)c2)CO1 (stereo unspecified),x,-8,-10,-30,3,-1,x,x
Cc1ccc2nc(-c3ccc(NC(=O)c4ccco4)cc3)[nH]c2c1,-2,x,9,-204,4,25,x,x
COc1ccc(/C(N)=N/OC(=O)C2CCC(=O)N2S(=O)(=O)c2ccc(C)cc2)cc1OC (stereo unspecified),0,x,1,74*,0,4,55*,76*
COC(=O)C1=C(C)N(Cc2ccccc2)C(=NCc2ccco2)N[C@H]1c1cccc(F)c1,0,x,-3,42,x,x,x,x
O=C1c2ccccc2NC(c2ccc(Br)s2)N1O (stereo unspecified),x,10,11,54*,u,2,62*,44*
COc1ccc(NC(=O)c2cc(-c3ccccn3)nc3c(C)cc(C)cc23)c(C)c1,0,1,-3,77*,-3,-5,47*,104*
COc1cc(OC)cc(-c2sc3ccc(OC)cc3c2-c2ccc(OCCN3CCCCC3)cc2)c1,-1,x,x,63*,x,x,19,x
CCOc1cccc(-c2nn(-c3ccccc3)cc2/C=C(/C#N)C(=O)NCCCn2ccnc2)c1,-1,-9,12,77*,4,2,39,51*
N/C(=N\OC(=O)c1ccc([N+](=O)[O-])cc1Cl)c1ccccn1,2,6,12,54*,2,23,37,x
CC1CCC(C(C)C)C(OC(=O)Cn2c(-c3ccc(Br)cc3)[n+](C)c3ccccc32)C1 (stereo unspecified),5,3,106*,100*,10,108*,95*,57*
COc1ccccc1OCC(=O)N1CCC2(CC1)CC(=O)c1ccccc1O2,-1,-11,0,-43,-9,5,x,x
CCC(=NNC(=O)c1ccc2c(c1)nc(C)n2CC)c1cc(F)ccc1O,0,21,90*,58*,x,x,22,x
Cc1cc(C)cc(NC(=S)N2CCN(c3ncc(C(F)(F)F)cc3Cl)CC2)c1,29,4,-3,8,3,6,x,x
